# How the values were obtained:
# Experiment in all cases: DAPPL (digital affinity profiling via proximity ligation, sequencing); 10 mM Tris-HCl pH 7.5, 50 mM NaCl, 1 mM DTT, 4% glycerol, room temperature, 30 min; GST-TFs on glutathione beads, 16-mer random dsDNA library, 0.1% formaldehyde crosslink after washing; high values mean tight binding
# Conditions in all cases: protein: recombinant; tags: N-terminal GST; dsDNA, one strand shown
# [1] = target: T1, FLI1 (Homo sapiens, UniProt Q01543 1-452)
# T1 sequence: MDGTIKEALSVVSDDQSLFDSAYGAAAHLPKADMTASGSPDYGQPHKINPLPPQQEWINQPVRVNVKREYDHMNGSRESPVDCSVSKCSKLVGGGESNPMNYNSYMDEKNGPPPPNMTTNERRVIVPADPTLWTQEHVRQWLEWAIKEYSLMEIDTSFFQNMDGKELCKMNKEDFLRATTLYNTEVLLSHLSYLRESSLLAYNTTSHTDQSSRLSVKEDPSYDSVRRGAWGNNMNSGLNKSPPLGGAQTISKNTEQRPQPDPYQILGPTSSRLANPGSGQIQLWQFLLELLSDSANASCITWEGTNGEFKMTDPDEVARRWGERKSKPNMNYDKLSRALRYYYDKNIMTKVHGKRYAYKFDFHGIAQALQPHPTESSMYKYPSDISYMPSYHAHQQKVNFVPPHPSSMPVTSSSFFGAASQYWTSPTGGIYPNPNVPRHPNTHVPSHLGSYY
# In short: (§1)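 Binding signal is defined as a hexamer's read frequency for one factor over its frequency for the tag-only sample. To obtain reads, GST-fused human transcription factors were expressed in yeast, captured on glutathione beads, barcoded with DNA and pooled with that sample. Pools met 200 nmole of a 16-mer random double-stranded DNA library in Tris/NaCl/DTT/glycerol buffer for 30 min at room temperature before washing, 0.1% formaldehyde crosslinking, proximity ligation (BsaI/T4 ligase, 1 h, 37 °C), PCR and Illumina NextSeq500 sequencing.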
# [2] = target: T2, ELK1 (Homo sapiens, UniProt P19419 1-428)
# T2 sequence: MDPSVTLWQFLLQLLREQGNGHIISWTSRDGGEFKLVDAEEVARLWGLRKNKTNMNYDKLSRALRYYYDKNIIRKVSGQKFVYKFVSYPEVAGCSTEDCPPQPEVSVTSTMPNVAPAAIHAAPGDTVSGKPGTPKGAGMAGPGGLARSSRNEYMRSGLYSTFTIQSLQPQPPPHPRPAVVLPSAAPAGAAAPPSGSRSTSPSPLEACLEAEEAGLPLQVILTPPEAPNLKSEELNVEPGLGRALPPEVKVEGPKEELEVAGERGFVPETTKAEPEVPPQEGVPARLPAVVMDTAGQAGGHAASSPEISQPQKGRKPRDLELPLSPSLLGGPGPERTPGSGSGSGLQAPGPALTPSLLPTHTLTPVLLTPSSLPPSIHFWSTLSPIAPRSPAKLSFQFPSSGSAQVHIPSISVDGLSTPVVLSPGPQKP
# In short: as §1
# [3] = target: T3, GABPA (Homo sapiens, UniProt Q06546 1-454)
# T3 sequence: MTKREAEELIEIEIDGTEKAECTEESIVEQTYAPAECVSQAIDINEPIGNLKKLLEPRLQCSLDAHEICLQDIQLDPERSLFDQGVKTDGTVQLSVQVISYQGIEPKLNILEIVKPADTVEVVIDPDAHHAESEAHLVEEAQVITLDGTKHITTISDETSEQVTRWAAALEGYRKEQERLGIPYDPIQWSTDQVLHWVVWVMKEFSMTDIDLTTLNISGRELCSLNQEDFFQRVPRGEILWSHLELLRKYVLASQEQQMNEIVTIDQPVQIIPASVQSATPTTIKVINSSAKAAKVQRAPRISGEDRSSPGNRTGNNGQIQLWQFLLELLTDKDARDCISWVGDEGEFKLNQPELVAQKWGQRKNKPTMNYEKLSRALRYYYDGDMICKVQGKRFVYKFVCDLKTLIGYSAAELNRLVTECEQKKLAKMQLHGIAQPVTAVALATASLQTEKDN
# In short: as §1
# [4] = target: T4, ERG (Homo sapiens, UniProt P11308 1-479)
# T4 sequence: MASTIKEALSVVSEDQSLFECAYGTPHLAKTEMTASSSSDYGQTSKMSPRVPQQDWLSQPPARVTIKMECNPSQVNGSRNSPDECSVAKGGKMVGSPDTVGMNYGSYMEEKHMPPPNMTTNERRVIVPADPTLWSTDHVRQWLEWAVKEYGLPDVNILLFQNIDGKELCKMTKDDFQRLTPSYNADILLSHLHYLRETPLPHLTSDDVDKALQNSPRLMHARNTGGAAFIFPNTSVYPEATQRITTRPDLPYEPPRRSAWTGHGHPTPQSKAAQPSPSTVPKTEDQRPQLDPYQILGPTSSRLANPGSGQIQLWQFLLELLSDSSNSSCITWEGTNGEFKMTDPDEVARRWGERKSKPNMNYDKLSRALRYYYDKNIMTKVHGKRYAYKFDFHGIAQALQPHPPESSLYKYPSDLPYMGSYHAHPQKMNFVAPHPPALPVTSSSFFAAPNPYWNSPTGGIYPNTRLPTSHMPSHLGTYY
# In short: as §1
# [5] = target: ELF1 (Homo sapiens, UniProt P32519 1-619)
# In short: as §1
# [6] = target: T5, EHF (Homo sapiens, UniProt Q9NZC4 1-300)
# T5 sequence: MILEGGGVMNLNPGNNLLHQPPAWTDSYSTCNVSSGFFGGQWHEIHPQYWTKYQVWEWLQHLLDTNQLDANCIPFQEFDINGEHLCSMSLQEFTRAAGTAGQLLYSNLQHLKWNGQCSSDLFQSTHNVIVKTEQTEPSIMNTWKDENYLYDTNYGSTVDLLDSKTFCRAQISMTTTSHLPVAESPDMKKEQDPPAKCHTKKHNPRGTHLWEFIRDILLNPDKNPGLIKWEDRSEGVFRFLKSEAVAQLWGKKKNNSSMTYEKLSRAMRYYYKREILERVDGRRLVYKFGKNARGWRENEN
# In short: as §1
# [7] = target: SPI1 (Homo sapiens, UniProt P17947 1-270)
# In short: as §1
# [8] = target: SPIB (Homo sapiens, UniProt Q01892 1-262)
# In short: as §1
# [9] = target: ETV5 (Homo sapiens, UniProt P41161 1-510)
# In short: as §1
# [10] = target: ELF4 (Homo sapiens, UniProt Q99607 1-663)
# In short: as §1
# [11] = target: T6, ETV2 (Homo sapiens, UniProt O00321 1-342)
# T6 sequence: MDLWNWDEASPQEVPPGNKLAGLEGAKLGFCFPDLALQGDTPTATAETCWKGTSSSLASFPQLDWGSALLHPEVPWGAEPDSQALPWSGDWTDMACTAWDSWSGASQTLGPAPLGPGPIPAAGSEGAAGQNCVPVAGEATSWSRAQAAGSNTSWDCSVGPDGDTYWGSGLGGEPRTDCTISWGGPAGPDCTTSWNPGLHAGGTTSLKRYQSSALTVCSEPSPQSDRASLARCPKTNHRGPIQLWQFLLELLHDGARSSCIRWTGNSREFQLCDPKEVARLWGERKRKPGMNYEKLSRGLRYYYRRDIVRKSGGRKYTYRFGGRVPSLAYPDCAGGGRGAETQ
# In short: as §1
# [12] = target: ETV1 (Homo sapiens, UniProt P50549 1-477)
# In short: as §1
# [13] = target: T7, ERF (Homo sapiens, UniProt P50548 1-548)
# T7 sequence: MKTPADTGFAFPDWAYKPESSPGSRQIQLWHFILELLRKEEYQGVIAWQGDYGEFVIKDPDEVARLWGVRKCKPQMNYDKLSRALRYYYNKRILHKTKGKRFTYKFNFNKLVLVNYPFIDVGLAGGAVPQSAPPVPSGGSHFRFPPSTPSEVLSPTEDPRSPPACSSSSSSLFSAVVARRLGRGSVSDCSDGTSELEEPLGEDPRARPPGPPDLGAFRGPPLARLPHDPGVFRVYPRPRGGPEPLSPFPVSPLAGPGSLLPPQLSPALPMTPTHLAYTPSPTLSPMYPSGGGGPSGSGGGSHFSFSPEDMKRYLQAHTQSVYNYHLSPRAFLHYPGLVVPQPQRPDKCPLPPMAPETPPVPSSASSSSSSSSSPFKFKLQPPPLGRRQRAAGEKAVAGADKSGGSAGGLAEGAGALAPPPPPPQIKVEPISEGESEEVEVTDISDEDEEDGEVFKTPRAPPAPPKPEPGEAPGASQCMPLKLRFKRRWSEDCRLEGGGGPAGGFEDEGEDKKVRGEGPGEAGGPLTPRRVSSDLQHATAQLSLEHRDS
# In short: as §1
# [14] = target: T8, ETV3L (Homo sapiens, UniProt Q6ZN32 1-361)
# T8 sequence: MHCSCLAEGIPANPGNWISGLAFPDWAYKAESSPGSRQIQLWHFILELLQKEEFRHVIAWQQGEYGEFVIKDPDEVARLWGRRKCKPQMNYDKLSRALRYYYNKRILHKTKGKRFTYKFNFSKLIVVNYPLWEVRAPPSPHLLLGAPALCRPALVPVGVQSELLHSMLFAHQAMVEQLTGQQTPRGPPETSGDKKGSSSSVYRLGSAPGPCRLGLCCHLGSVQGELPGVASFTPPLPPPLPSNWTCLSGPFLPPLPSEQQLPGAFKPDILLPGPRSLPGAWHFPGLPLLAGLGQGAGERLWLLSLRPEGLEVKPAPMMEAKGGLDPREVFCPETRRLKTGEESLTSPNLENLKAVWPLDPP
# In short: as §1
# [15] = target: T9, ETS2 (Homo sapiens, UniProt P15036 1-469)
# T9 sequence: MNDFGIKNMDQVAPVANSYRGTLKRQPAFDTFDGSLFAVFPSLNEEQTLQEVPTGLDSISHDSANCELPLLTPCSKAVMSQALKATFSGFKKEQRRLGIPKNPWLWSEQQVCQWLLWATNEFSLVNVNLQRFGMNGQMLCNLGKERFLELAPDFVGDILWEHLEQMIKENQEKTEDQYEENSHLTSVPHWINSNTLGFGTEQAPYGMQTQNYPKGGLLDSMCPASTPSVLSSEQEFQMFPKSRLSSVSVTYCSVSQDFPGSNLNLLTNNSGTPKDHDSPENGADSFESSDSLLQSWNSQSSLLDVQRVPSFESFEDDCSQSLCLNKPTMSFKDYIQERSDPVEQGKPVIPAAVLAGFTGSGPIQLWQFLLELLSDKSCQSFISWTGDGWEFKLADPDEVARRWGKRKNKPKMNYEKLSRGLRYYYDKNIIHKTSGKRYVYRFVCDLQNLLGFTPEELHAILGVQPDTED
# In short: as §1
# [16] = target: T10, ETV7 (Homo sapiens, UniProt Q9Y603 1-341)
# T10 sequence: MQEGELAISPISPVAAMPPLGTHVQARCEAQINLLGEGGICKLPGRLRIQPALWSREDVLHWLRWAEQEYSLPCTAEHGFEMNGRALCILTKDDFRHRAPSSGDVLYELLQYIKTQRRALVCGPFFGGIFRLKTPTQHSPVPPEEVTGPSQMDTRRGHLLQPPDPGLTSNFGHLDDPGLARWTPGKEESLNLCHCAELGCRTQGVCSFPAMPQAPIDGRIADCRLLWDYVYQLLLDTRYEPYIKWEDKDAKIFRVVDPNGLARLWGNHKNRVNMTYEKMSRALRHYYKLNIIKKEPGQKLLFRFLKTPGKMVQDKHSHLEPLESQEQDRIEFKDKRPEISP
# In short: as §1
# [17] = target: T11, ETV3 (Homo sapiens, UniProt P41162-2 1-143)
# T11 sequence: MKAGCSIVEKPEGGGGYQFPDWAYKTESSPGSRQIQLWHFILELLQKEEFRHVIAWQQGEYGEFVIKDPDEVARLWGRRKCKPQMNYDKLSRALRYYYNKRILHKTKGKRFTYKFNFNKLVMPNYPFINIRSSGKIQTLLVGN
# In short: as §1
# [18] = target: ETV6 (Homo sapiens, UniProt P41212 1-452)
# In short: as §1
# Sequence of SPIB (Q01892 whole entry): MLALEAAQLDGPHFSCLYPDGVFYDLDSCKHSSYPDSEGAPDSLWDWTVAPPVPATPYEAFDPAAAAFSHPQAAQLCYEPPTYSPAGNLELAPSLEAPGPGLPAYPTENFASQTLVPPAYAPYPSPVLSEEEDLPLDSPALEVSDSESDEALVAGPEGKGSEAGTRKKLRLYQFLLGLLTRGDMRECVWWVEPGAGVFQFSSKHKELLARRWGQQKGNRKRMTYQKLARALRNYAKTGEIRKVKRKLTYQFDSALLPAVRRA
# Sequence of ELF1 (P32519 whole entry): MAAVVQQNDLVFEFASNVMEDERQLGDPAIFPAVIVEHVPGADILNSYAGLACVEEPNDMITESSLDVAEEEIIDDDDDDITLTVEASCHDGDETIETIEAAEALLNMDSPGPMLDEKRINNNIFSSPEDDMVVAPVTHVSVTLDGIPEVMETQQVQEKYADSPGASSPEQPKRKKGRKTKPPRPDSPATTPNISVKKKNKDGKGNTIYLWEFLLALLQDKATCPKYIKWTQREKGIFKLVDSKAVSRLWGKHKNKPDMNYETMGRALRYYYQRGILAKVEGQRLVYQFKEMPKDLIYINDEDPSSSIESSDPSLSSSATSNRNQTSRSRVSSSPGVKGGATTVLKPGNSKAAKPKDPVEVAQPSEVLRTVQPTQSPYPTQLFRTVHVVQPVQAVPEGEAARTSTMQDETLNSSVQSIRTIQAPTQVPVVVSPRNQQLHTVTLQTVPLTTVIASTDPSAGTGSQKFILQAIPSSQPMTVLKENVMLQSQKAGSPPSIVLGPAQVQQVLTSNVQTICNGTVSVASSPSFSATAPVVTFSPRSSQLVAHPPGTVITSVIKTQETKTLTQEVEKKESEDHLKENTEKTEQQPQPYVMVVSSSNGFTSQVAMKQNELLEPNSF
# Sequence of ETV1 (P50549 whole entry): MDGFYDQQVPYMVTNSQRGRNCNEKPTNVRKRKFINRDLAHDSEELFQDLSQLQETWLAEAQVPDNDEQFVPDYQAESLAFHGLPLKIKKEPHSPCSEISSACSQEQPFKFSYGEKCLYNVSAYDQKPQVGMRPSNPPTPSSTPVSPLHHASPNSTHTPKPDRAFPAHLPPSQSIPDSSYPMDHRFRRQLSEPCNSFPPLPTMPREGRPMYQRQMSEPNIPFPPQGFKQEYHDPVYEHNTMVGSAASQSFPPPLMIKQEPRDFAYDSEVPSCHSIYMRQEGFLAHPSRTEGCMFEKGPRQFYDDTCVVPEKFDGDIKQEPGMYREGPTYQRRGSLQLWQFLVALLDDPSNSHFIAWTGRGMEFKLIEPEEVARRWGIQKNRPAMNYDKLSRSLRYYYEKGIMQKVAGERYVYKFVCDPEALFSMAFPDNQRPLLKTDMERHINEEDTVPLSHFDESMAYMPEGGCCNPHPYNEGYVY
# Sequence of ELF4 (Q99607 whole entry): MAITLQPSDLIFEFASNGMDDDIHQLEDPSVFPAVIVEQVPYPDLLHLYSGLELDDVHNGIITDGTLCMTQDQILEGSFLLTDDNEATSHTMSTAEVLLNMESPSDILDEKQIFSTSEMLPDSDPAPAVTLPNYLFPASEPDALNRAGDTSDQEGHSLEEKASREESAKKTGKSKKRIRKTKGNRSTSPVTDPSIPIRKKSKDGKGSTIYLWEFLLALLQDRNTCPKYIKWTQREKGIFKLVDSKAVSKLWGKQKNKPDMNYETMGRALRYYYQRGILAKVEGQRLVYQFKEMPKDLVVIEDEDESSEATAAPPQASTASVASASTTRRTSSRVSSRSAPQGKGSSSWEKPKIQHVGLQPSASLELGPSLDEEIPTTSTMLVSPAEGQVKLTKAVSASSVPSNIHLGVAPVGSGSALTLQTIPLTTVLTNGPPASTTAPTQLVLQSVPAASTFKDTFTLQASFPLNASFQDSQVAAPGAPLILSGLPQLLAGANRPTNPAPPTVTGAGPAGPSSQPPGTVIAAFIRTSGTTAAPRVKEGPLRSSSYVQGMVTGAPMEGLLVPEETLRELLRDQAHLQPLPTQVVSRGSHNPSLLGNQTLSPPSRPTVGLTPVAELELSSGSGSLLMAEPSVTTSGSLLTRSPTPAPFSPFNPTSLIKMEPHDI
# Sequence of ETV5 (P41161 whole entry): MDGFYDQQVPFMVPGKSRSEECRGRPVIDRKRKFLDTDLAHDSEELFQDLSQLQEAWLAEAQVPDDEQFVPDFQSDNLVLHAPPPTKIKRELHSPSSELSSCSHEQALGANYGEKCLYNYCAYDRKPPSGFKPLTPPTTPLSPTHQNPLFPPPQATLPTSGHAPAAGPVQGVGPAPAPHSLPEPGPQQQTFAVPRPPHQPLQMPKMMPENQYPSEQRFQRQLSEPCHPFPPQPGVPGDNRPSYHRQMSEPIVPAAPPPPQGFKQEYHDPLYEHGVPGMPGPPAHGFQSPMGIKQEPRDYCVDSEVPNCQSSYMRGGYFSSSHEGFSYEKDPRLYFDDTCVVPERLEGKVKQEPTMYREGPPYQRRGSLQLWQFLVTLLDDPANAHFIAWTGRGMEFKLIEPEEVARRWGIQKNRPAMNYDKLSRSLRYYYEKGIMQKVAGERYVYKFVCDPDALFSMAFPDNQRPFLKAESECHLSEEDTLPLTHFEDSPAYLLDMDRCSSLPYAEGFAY
# Sequence of ETV6 (P41212 whole entry): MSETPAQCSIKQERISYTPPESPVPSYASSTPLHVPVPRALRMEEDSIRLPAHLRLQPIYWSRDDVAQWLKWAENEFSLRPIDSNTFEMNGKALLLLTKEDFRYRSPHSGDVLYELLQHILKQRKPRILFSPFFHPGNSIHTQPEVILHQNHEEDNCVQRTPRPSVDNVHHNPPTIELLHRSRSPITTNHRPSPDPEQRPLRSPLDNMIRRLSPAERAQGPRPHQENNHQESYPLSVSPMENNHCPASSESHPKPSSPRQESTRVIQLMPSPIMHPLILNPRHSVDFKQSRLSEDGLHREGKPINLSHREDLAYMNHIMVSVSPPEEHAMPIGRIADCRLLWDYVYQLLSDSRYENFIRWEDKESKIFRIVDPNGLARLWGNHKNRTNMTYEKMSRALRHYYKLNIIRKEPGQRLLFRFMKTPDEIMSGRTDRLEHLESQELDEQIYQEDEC
sequence,measurement,setting,value
TGCCCA,binding signal,[1],"1.21 fold enrichment (6-mer frequency, TF over GST control)"
same,binding signal,[2],"1.23 fold enrichment (6-mer frequency, TF over GST control)"
same,binding signal,[3],"1.19 fold enrichment (6-mer frequency, TF over GST control)"
same,binding signal,[4],"1.14 fold enrichment (6-mer frequency, TF over GST control)"
same,binding signal,[5],"1.16 fold enrichment (6-mer frequency, TF over GST control)"
same,binding signal,[6],"1.08 fold enrichment (6-mer frequency, TF over GST control)"
same,binding signal,[7],"1.09 fold enrichment (6-mer frequency, TF over GST control)"
same,binding signal,[8],"1.12 fold enrichment (6-mer frequency, TF over GST control)"
same,binding signal,[9],"1.2 fold enrichment (6-mer frequency, TF over GST control)"
same,binding signal,[10],"1.2 fold enrichment (6-mer frequency, TF over GST control)"
same,binding signal,[11],"1.1 fold enrichment (6-mer frequency, TF over GST control)"
same,binding signal,[12],"1.03 fold enrichment (6-mer frequency, TF over GST control)"
same,binding signal,[13],"1.12 fold enrichment (6-mer frequency, TF over GST control)"
same,binding signal,[14],"1.12 fold enrichment (6-mer frequency, TF over GST control)"
same,binding signal,[15],"1.12 fold enrichment (6-mer frequency, TF over GST control)"
same,binding signal,[16],"1.23 fold enrichment (6-mer frequency, TF over GST control)"
same,binding signal,[17],"1.15 fold enrichment (6-mer frequency, TF over GST control)"
same,binding signal,[18],"1.14 fold enrichment (6-mer frequency, TF over GST control)"
